Reference: PubChem BioAssay
The source made the active and inactive calls.

Tests used:
Albumin (Bos taurus) = Albumin (Bos taurus) (UniProt P02769); experiment: bovine serum albumin binders on microarray, profiling panel, artefact control for SMM control protein annotation, biochemical, small-molecule microarray, Alexa647 label, 635/667 nm fluorescence (AID 1118); settings: BSA-A647 binding, fluorescence 635 nm, higher = more signal;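 note: score merges 667 nm emission intensity and signal-to-noise per printed compound spot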
Albumin (Bos taurus), sequence (P02769 whole entry, looked up): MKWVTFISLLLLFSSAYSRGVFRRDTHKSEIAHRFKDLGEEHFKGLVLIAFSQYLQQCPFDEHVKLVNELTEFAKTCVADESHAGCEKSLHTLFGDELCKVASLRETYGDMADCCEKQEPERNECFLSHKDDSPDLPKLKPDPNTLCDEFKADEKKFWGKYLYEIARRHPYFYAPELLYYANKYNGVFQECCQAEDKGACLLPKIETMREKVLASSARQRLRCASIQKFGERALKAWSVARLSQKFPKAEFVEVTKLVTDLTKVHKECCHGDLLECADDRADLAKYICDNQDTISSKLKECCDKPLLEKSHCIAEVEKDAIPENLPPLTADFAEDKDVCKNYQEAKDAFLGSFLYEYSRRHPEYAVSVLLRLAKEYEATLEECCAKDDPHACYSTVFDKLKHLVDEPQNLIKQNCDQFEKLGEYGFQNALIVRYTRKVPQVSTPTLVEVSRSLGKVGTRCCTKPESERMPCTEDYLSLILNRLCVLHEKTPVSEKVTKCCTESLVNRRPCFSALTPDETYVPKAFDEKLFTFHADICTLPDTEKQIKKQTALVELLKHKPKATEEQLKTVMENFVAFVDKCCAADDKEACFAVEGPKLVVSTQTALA

[1] = small-molecule microarray binders of probe aXIP, primary screen, biochemical, NeuroSMM set, 635/667 nm fluorescence (AID 1119); settings: higher = more signal, called active from +8 up or from −8 down;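 note: probe is the protein aXip251-270 applied at 1 µg/mL to compound-printed slides; binding of probe to printed compounds measured as 667 nm fluorescence plus signal to noise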
[2] = small-molecule binders of probe aNOTCH3, primary screen, biochemical, small-molecule microarray, 635/667 nm fluorescence (AID 1120); settings: higher = more signal;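 note: probe is a biotin-tagged antibody raised against NOTCH3 rather than NOTCH3 protein; score merges spot fluorescence near 667 nm with spot signal to noise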
[3] = small-molecule binders of probe aNOTCH2, primary screen, biochemical, small-molecule microarray, 635/667 nm fluorescence (AID 1121); settings: higher = more signal;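 note: score merges feature fluorescence read at 667 nm with its signal to noise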
[4] = biological target: Carbonic anhydrase 2 (Homo sapiens) (UniProt P00918); experiment: CAII small-molecule binders, profiling panel, biochemical, small-molecule microarray, Alexa647-labelled CAII (AID 1122); settings: CAII-A647 binding fluorescence, higher = more signal
[5] = COS7 lysate on small-molecule microarray, probe aHis, 635 nm (AID 1123); settings: COS7 cell lysate, fluorescence, higher = more signal;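 note: z-score combines 667nm fluorescence intensity with signal-to-noise per printed compound spot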
[6] = compound binding in COS7 lysate, probe aLAP1, primary screen, cell lysate, small-molecule microarray (AID 1124); settings: probe aLAP1, fluorescence, higher = more signal;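 note: lysate comes from COS7 cells expressing LAP1 and is applied at 0.3 µg/mL; score merges spot fluorescence near 667 nm with signal-to-noise over triplicate slides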
Sam68 (KHDRBS1) = experiment: Sam68 small-molecule binders, primary screen, biochemical, small-molecule microarray, 635 nm fluorescence (AID 1125); settings: small-molecule microarray binding, higher = more signal;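 note: score merges 667 nm channel intensity with signal to noise over triplicate slides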
[7] = tested on: Chordin-like protein 2 (CHRDL2); experiment: CHRDL2 small-molecule binders, primary screen, biochemical, small-molecule microarray, 635 nm fluorescence (AID 1126); settings: small-molecule microarray binding, fluorescence 635 nm; higher = more signal;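 note: printed compound slides probed with Chrdl2 protein at 4 µg/mL for 1 h at 4 C; score merges 667 nm emission intensity with signal to noise over three replicate slides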
[8] = biological target: Concanavalin-A (Canavalia ensiformis) (UniProt P02866); experiment: ConA small-molecule binders, primary screen, artefact control for SMM control protein annotation, biochemical, small-molecule microarray, Alexa647 label, 635 nm (AID 1127); settings: ConA-A647 binding fluorescence, higher = more signal;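 note: z combines 667 nm emission intensity with signal-to-noise across three replicate slides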
Concanavalin-A (Canavalia ensiformis), sequence (P02866 whole entry, looked up): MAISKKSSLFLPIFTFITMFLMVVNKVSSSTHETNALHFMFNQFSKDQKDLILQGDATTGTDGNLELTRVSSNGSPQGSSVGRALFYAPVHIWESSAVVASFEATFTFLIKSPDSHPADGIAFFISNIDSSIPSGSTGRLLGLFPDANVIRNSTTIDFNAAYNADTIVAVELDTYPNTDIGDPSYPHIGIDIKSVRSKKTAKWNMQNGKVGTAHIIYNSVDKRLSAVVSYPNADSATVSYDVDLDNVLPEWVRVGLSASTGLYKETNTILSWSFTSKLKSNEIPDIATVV

Row | Structure (SMILES) | composite z-score (Albumin (Bos taurus)) | composite Z-score [1] | composite z-score [2] | composite z-score [3] | composite z-score [4] | composite z-score [5] | composite z-score [6] | composite z-score (Sam68 (KHDRBS1)) | composite z-score [7] | composite z-score [8]
1 | CCCCC(=C=CC[C@@H](O)c1ccccc1OCCO)CCO | 0.694 | 0.35 (inactive) | -0.0321 | -0.0928 | 0.726 | 1.1 | 0.257 | 0.0301 | -0.638 | -0.382
2 | COC(=O)[C@@]1(Cc2ccc(OC)cc2)[C@H]2c3cc(C(=O)N(C)C)n(CCN4CNCC4=O)c3C[C@H]2CN1C(=O)c1ccccc1 | 0.854 | -0.704 (inactive) | 0.0539 | 0.0228 | 0.879 | 0.287 | 0.898 | -0.668 | -0.386 | -0.61
3 | CCOC1=C2C(CN(S(=O)(=O)c3ccc(C)cc3)C2c2ccc(C)cc2)C2C(=O)N(c3ccccc3)C(=O)C2C1 (stereo not given) | 0.453 | 0.0045 (inactive) | 0.24 | -0.0665 | 0.676 | 1.58 | 0.377 | 0.814 | 0.479 | 0.654
4 | COc1ccc(C(=O)Nc2ccc(CN3C(=O)[C@@]4(O[C@@H](CC(=O)N5CCC[C@H]5CO)[C@H]([Si](C)(C)c5ccc(OC)cc5)[C@H]4C)c4ccccc43)cc2)cc1 | 0.042 | 0.277 (inactive) | -0.0219 | -0.0389 | 0.51 | 1.78 | 0.045 | 1.31 | 0.989 | 1.08
5 | O=C1C[C@]2(c3ccc([N+](=O)[O-])cc3)C(=O)N(CCN3CCOCC3)c3cc(CO)ccc3[C@H]2N1C1CCCCC1 | 0.883 | -0.598 (inactive) | -0.221 | -0.0904 | 0.646 | 0.294 | -0.467 | 0.197 | -0.337 | -0.172
6 | C=C(CCCC)/C(=C/C[C@@H](OC(C)=O)c1ccccc1OCCO)c1cnc2ccccc2c1 | 0.263 | 0.523 (inactive) | 0.033 | -0.0209 | 0.684 | 0.206 | 0.719 | 0.97 | 0.333 | 0.535
7 | C=CCOC(=O)[C@H]1[C@@H]2C(=O)O[C@@H](c3ccccc3)[C@@H](c3ccccc3)N2[C@@H](c2ccc(OCCOC(=O)[C@@H]3C[C@@H]4C(=O)N5CCC[C@H]5C(=O)N4[C@@H]3c3cccc(OCCO)c3)cc2)[C@]12C(=O)Nc1ccccc12 | -0.292 | 0.594 (inactive) | 0.336 | 0.0087 | 0.192 | 1.73 | 0.383 | 1.29 | 0.902 | 1.17
8 | CCOC(=O)C[C@H]1[C@H](OC(=O)Cc2ccc3c(c2)OCO3)[C@@H](NC(=O)c2ccc3ccccc3c2)c2cc(OCCCO)ccc2N1C(=O)c1ccccc1 | 0.601 | -0.0185 (inactive) | -0.0077 | -0.14 | 0.32 | 1.04 | 0.186 | 1.09 | 0.308 | 0.541
9 | CC(C)[C@@H](CO)NC(=O)[C@H]1[C@@H](c2ccccc2)N(c2ccccc2)O[C@@H]1C | 0.595 | 0.365 (inactive) | -0.0573 | -0.162 | 0.459 | 0.46 | 0.145 | -0.238 | 0.207 | -0.271
10 | COCCCNC(=O)[C@@]1(Cc2ccccc2N=[N+]=[N-])N=C(c2ccc(OCCCO)cc2)O[C@H]1c1ccccc1N=[N+]=[N-] | 0.964 | 0.328 (inactive) | 0.386 | 0.149 | 0.58 | 2.76 | 0.889 | 1.29 | -0.0927 | 1.1
11 | O=C1C2C=CC(C(O)C3CCCCC3)N(Nc3ccc([N+](=O)[O-])cc3)C2C(=O)N1c1ccccc1 (stereo not given) | 0.674 | -0.0746 (inactive) | -0.366 | -0.197 | 0.57 | 2.53 | 0.499 | 1.29 | -1.2 | 0.909
12 | O=C1NC(=O)C2C1C=CC(C(O)C(c1ccccc1)c1ccccc1)N2Nc1ccc(Cl)cc1Cl (stereo not given) | 0.766 | -0.713 (inactive) | 0.263 | 0.0409 | 0.584 | 1.84 | 0.0766 | 0.993 | -0.483 | 0.788
13 | C[N+](C)(C)CCCCNC(=O)[C@H]1C[C@H]2C(=O)N[C@@H](Cc3ccccc3)C(=O)N2[C@H]1c1ccc(O)cc1 | -1.16 | 0.474 (inactive) | -0.0343 | -0.167 | 0.358 | 0.396 | 0.0021 | 0.247 | 1.05 | 0.274
14 | CC(C)N1C(=O)[C@@]2(Cc3ccccc31)c1ccccc1C(=O)N(C1CCCCC1)[C@H]2c1ccc(CO)cc1 | -0.352 | -0.0662 (inactive) | 0.0196 | -0.174 | 0.156 | 1.59 | 0.779 | 0.819 | 0.78 | 0.842
15 | O=C1c2ccccc2[C@](Cc2ccccc2I)(C(=O)NC2CC2)[C@H](c2ccc(CO)cc2)N1Cc1ccccc1 | -0.213 | 0.476 (inactive) | -0.0055 | -0.0495 | 0.711 | 1.7 | 0.478 | 0.512 | -0.0374 | 0.894
16 | O=C1O[C@H](c2ccccc2)[C@H](c2ccccc2)N2[C@H]1[C@@H](C(=O)Nc1nc3ccccc3s1)[C@]1(C(=O)Nc3ccc(C#CCCO)cc31)[C@H]2c1ccc(OCCO)cc1 | 0.797 | 0.0956 (inactive) | 0.134 | 0.0785 | 0.419 | 1.42 | 0.516 | 1.32 | 0.586 | 1.09
17 | C=C(CCCC)C(=O)CC[C@H](OC(C)=O)c1cccc(OCCO)c1 | -1.33 | -0.126 (inactive) | -0.224 | -0.205 | -0.361 | -0.0995 | -0.186 | -0.11 | -1.14 | -0.502
18 | CC(C)c1ccc(NN2C(C(O)C(c3ccccc3)c3ccccc3)C=CC3C(=O)N(c4ccccc4)C(=O)C32)cc1 (stereo not given) | 0.933 | -0.136 (inactive) | 0.424 | 0.101 | 0.797 | 2.74 | 0.902 | 1.32 | -0.348 | 1.14
19 | CCOC(=O)C1=CCC(c2ccc(C)cc2)N(S(=O)(=O)c2ccc(C)cc2)C1 (stereo not given) | 0.0328 | 0.798 (inactive) | 0.037 | -0.146 | 0.251 | 1.43 | -0.347 | 0.747 | 0.137 | 0.995
20 | C=CCNC(=O)[C@H]1[C@@H]2C(=O)O[C@@H](c3ccccc3)[C@@H](c3ccccc3)N2[C@@H](c2ccc(OCCO)cc2)[C@]12C(=O)N(C(=O)OCCOC)c1ccccc12 | 0.262 | 0.108 (inactive) | 0.199 | -0.0964 | 0.381 | 1.99 | 0.503 | 1.3 | 0.176 | 1.14
21 | O=C1c2ccccc2[C@@]2(Cc3ccccc3N(CC(F)(F)F)C2=O)[C@H](c2ccc(CO)cc2)N1Cc1ccccc1Cl | -0.465 | 0.142 (inactive) | -0.191 | -0.228 | -0.227 | -0.0414 | -0.153 | 0.428 | 0.929 | 0.409
22 | COc1ccc(CCN2C(=O)[C@@]3(Cc4ccccc42)c2ccccc2C(=O)N(Cc2ccccc2C(F)(F)F)[C@H]3c2ccc(CO)cc2)cc1 | -0.951 | 0.319 (inactive) | -0.0718 | -0.193 | 0.107 | 0.387 | 0.184 | 0.242 | 0.736 | 1.13
23 | [N-]=[N+]=NCc1ccccc1[C@@H]1OC(c2ccc(OCCCO)cc2)=N[C@]1(CCS(=O)(=O)c1ccccc1)C(=O)NCCN1CCOCC1 | 0.899 | 1.31 (inactive) | 0.576 | 0.0476 | 0.634 | 2.86 | 0.623 | 1.3 | 0.207 | 1.1
24 | C=CC[C@]1(C(=O)N2CCCCC2)N=C(c2ccc(OCCCO)cc2)O[C@H]1c1ccccc1 | 0.579 | 0.458 (inactive) | 0.748 | 0.429 | 0.63 | 2.04 | 0.488 | 1.31 | 0.238 | 0.387
